FID counter: displaces DNA intercalator in HCV helicase counter-screen; DNA fluorescent intercalator displacement, fluorescence; inhibition, % at 7.9 µM; 0.17% of 290,000 active; in the data active means inhibition above about 37%;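 further: higher means more ethidium bromide displaced from hairpin DNA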
GPR7 antagonist: human neuropeptides B/W receptor 1 antagonism | GPR7-expressing cells, fluorescence antagonist assay | inhibition, % at 4.4 µM | AID 1861 | 1.1% of 290,000 active; in the data active means inhibition above about 16%, passing the limit was not always enough;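 further: cells stimulated with the agonist NPW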
Target sequence (P48145 whole entry, looked up): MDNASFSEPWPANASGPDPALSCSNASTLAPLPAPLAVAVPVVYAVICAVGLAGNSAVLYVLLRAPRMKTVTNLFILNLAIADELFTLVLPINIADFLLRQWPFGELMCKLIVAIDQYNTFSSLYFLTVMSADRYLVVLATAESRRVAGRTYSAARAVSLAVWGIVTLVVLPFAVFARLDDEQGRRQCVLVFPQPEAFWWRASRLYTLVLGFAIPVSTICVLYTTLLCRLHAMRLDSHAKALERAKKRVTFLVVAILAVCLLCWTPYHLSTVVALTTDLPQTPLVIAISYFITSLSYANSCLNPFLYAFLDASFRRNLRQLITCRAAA
KLF5 inh: inhibitors of KLF5 expression. DLD-1 KLF5 promoter-luciferase reporter, luminescence. inhibition, % at 5 µM. 0.23% of 290,000 active. AID 1700;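 active means inhibition above a per-plate limit of that plate's mean compound inhibition plus 3 SD, cut at about 60% in these data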;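 further: higher means less KLF5 promoter-driven luciferase light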
BaF3 parental: counter-screen for JAK2V617F inhibitors: parental Ba/F3 viability inhibitors | 1.1% of 220,000 active | inhibition, % at 5.6 µM | CellTiter-Glo ATP luminescence;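 active means inhibition above a per-campaign cutoff, the mean inhibition of all tested compounds plus 3 SD, cut at about 27% in these data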
Ba/F3 V617F tox: lowers viability of Ba/F3 cells expressing EpoR and JAK2V617F; ATP luminescence; inhibition, % at 5.6 µM; 1.1% of 220,000 active; AID 1446;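 active means inhibition above the campaign mean plus 3 SD over all tested compounds, cut at about 24% in these data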;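 further: cytokine-independent growth of Ba/F3 cells driven by EpoR plus mutant JAK2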
IEC-6 tox: kills IEC-6 intestinal cells in KLF5 counter-screen; IEC-6 cytotoxicity, luminescence viability; inhibition, % at 5 µM; 0.78% of 290,000 active; in the data active means inhibition above about 22%
Large screens that a line does not name were inactive. Shown are actives, neighbours in structure and some others; about 2.6% of the full set was active somewhere.

CCc1n(CC(O)COC2CCCCC2)c2ccccc2[n+]1C (configuration not stated)	BaF3 parental 57.0, Ba/F3 V617F tox 24.3
O=C1CC(N(C(=O)c2ccco2)c2ccc(F)cc2)C(=O)N1c1ccc(F)cc1 (configuration not stated)	none
CC(Sc1nnc2ccccn12)C(=O)Nc1ccc(Cl)cn1 (configuration not stated)	none
COCCCNC1=C(Cl)C(=O)c2ccccc2C1=O	none
CCN(Cc1ccccc1)C(=O)CCNS(=O)(=O)c1ccc2c(c1)CC(C)N2C(C)=O (configuration not stated)	none (no result: BaF3 parental, Ba/F3 V617F tox)
C/C(N)=C(/C#N)C(=O)CSc1nnc(COc2ccccc2Cl)o1	BaF3 parental 95
Nc1nc(Sc2ccc(C(F)(F)F)cc2[N+](=O)[O-])n[nH]1	none
CC(NC(=O)Cn1ncc(Cl)c(Cl)c1=O)C12CC3CC(CC(C3)C1)C2 (configuration not stated)	GPR7 antagonist 23.4, BaF3 parental 74.6, Ba/F3 V617F tox 62.6, IEC-6 tox 25.4
O=C(COC(=O)c1cccc([N+](=O)[O-])c1)NCc1cccs1	none
O=[N+]([O-])c1ccc(NCc2ccccc2)nc1	BaF3 parental 75, Ba/F3 V617F tox 32
CCN(CC)S(=O)(=O)c1cccc(N2CC(O)=C(c3ccccc3)C2=N)c1	none
Cc1cc(Br)ccc1OCCNCc1ccccc1	FID counter 38
COc1ccccc1OCC(=O)/C=C1/N(C)c2ccccc2C1(C)C	none
CCOC(=O)N1CCC(NC(=O)c2ccc3c(c2)sc2nc(-c4ccc(OC)cc4)cn23)CC1	BaF3 parental 27
Nc1ncnc2c1ncn2[C@H]1C[C@H](O)[C@@H](CO)O1	none
CCN(CC)CCCNC(=O)c1cc2c(-c3ccc(Cl)cc3)nn(C)c2s1	BaF3 parental 29
Cc1cc(C)c(C)c(OCCNCc2ccccc2)c1	none (no result: BaF3 parental, Ba/F3 V617F tox)
CC(=O)OCCN1C(=O)c2cccnc2C1=O	none
COc1cc(/C=C2/SC(=Nc3ccc(O)cc3)NC2=O)ccc1O	BaF3 parental 72.5, Ba/F3 V617F tox 75.2
COc1ccc(OC)c(Nc2nc(-c3ccncc3)nc3ccccc23)c1	none (no result: BaF3 parental, Ba/F3 V617F tox)
Cc1ccc(-c2csc(=Nc3cccnc3)n2CCCN2CCCC2=O)cc1C	BaF3 parental 54, Ba/F3 V617F tox 64
COc1ccc(NCc2nnc(SCC(=O)Nc3cccc(C)c3)o2)cc1	none
O=C(Nc1ccc2c(c1)CCC2)c1cccc(S(=O)(=O)N2CCN(c3ccccc3)CC2)c1	none
CCOc1ccccc1N(CC(=O)NCC1CCCO1)C(=O)CCC(=O)Nc1nccs1 (configuration not stated)	none (no result: BaF3 parental, Ba/F3 V617F tox)
O=C(Nc1ccc(N2CCCC2)cc1)c1ccc(Br)o1	none
CC1=CC(=O)C(C(C)C)=C/C1=N/OS(=O)(=O)c1ccccc1	GPR7 antagonist 81, BaF3 parental 104, Ba/F3 V617F tox 99
CCNC(=O)/C(C#N)=C/c1c(N2CCN(c3ccc(OC)cc3)CC2)nc2c(C)cccn2c1=O	none (no result: BaF3 parental, Ba/F3 V617F tox)
O=C(Cn1cnc2ccccc21)Nc1ccc(SC(F)F)cc1	BaF3 parental 50, Ba/F3 V617F tox 36
Cc1ccc(NC(=O)C2(c3ccc([N+](=O)[O-])cc3)CCCC2)cc1	BaF3 parental 50
FC(F)Sc1ccc(-n2c(-c3ccc(Cl)cc3)c[n+]3c2CCC3)cc1	BaF3 parental 44, Ba/F3 V617F tox 24
COc1ccccc1CC(=O)Nc1ccc(OC)c(OC)c1	none
Cc1ccc(-c2c(C(=O)N(C)Cc3ccccc3)oc(=O)c3ccccc23)cc1	GPR7 antagonist 19
CCCc1n(CC)c2ccccc2[n+]1CC(O)COC1CCCCC1 (configuration not stated)	BaF3 parental 49.9, Ba/F3 V617F tox 32.9
c1ccc(OCc2ccc(CCCN3CCOCC3)cc2)cc1	none (no result: BaF3 parental, Ba/F3 V617F tox)
N=c1c(C(=O)NCc2ccc3c(c2)OCO3)cc2c(=O)n3ccccc3nc2n1CC1CCCO1 (configuration not stated)	none (no result: BaF3 parental, Ba/F3 V617F tox)
Cc1ccsc1C(=O)Nc1n[nH]c(C(F)(F)F)n1	none
CC#CCNCc1ccccc1	BaF3 parental 34.5
Cc1ccc(C(=O)c2cc([N+](=O)[O-])ccc2N2CCOCC2)cc1	none
O=C(/C=C/c1ccc([N+](=O)[O-])cc1)NNC(=O)C1CC1	BaF3 parental 50, Ba/F3 V617F tox 44
O=C(/C=C/c1ccccc1)N(Cc1cccs1)C1CCS(=O)(=O)C1 (configuration not stated)	none
CCSc1ccc2cc(OC)ccc2[n+]1CC	BaF3 parental 88, Ba/F3 V617F tox 82
CC(C)c1cc(C(=O)OCC(=O)NC(=O)NCc2ccco2)c(O)c(C(C)C)c1	GPR7 antagonist 16.9
COc1ccccc1-c1nnc2sc(-c3cc4ccccc4o3)nn12	GPR7 antagonist 18, BaF3 parental 80, Ba/F3 V617F tox 88, IEC-6 tox 58
CC1CCCCN1CC(O)COCCC12CC3CC(CC(C3)C1)C2 (configuration not stated)	FID counter 43.8
CC(C)C(=O)NC(=S)/C=C1/N(C)c2ccccc2C1(C)C	BaF3 parental 57, Ba/F3 V617F tox 30
c1ccc(CN2C3=NCCN3c3ccccc32)cc1	none
COc1ccc(-c2cc(C(F)(F)F)n3ncc(C(=O)N4CCCCC4c4cccnc4)c3n2)cc1 (configuration not stated)	none
CN1c2ccccc2C(C)(C)C12C=Cc1cc(O)ccc1O2 (configuration not stated)	BaF3 parental 63, Ba/F3 V617F tox 72
Nc1cccc(C(=O)Nc2cccc3ncccc23)c1	none (no result: BaF3 parental, Ba/F3 V617F tox)
COc1ccc(C(=O)NC(=S)Nc2ccc(N3CCOCC3)c(Cl)c2)cc1[N+](=O)[O-]	none
CCOc1ccccc1CN1CCN(C/C=C/c2ccc(OC)cc2)CC1CCO (configuration not stated)	BaF3 parental 43.1
Cc1ccc(NC(=S)/N=C(\N)Nc2nc(C)c3cc(C)ccc3n2)c(C)c1	BaF3 parental 51, Ba/F3 V617F tox 42
CCC(=Cc1ccc(CC)cn1)CC	none
CCn1ccc2cc(OC)ccc2c1=S	none
Cc1cc[n+](-c2ccccc2)c2ccccc12	BaF3 parental 65, Ba/F3 V617F tox 68
CCC(=O)Nc1ccc(C(=O)Cn2ncc(Cl)c(Cl)c2=O)cc1	BaF3 parental 44.6, Ba/F3 V617F tox 77.5
COc1cc(C2CC(=O)Nc3ccccc3S2)cc(OC)c1OC (configuration not stated)	FID counter 89
O=C(Nc1nnc(-c2cccnc2)o1)c1ccccc1Cl	none
Cc1ccc(-n2c(-c3ccccc3)c[n+]3c2CCC3)cc1	BaF3 parental 68, Ba/F3 V617F tox 77
COc1ccc2c(c1)[nH]c1c(N3CCN(Cc4ccc5c(c4)OCO5)CC3)ncnc12	BaF3 parental 37, Ba/F3 V617F tox 40

Source: PubChem
